For part of these data: Measured potencies and affinities stand elsewhere. The source made the active and inactive calls.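 The calls were made as follows, unless noted: active = fitted half-maximal concentration within the tested range, moderate curve steepness, significant signal drop, and little compound fluorescence or bead-linkage interference; inactive = the rest.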
How the values were obtained:
[1] = biological target: Cell division control protein 42 homolog (Homo sapiens) (UniProt P60953); experiment: inhibition of fluorescent GTP binding to constitutively active Cdc42 – biochemical, multiplex bead flow cytometry, Bodipy-FL-GTP, dose response (AID 1333;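 active = fitted half-maximal concentration within the tested dose range, moderate curve steepness, a statistically real signal drop, and little compound fluorescence or tag-binding interference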)
[2] = biological target: Cell division control protein 42 homolog (Homo sapiens) (UniProt P60953); experiment: inhibition of fluorescent GTP binding to wildtype Cdc42 – biochemical, multiplex bead flow cytometry, Bodipy-FL-GTP, dose response (AID 1334); conditions: bead-based flow cytometry, Bodipy-FL-GTP binding to GST-Cdc42; at 100 µM (top of the series) unless noted
[3] = biological target: GTPase HRas (Homo sapiens) (UniProt P01112); experiment: Ras wt fluorescent GTP loading blockade – biochemical, wildtype, multiplex bead flow cytometry, dose response (AID 1335;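 active = fitted half-maximal concentration within 10 nM to 100 µM, steepness 0.5 to 2, significant signal drop, low assay interference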); conditions: bead-based flow cytometry, Bodipy-GTP binding to GST-Ras; at 100 µM (top of the series) unless noted
[4] = test system: Ras-related protein Rab-7a (dog), GTP binding; experiment: blockers of fluorescent GTP binding to Rab7 – biochemical, wildtype, multiplex bead flow cytometry, dose response (AID 1336; call rule not given here)
[5] = biological target: Ras-related C3 botulinum toxin substrate 1 (Homo sapiens) (UniProt P63000); experiment: inhibition of wildtype Rac1 nucleotide loading – biochemical, multiplex bead flow cytometry, dose response (AID 1340;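 active = dose curve with midpoint inside tested range, moderate steepness, plateau gap beyond fit error, low compound glow and bead-link interference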); conditions: GST-Rac1 beads, Bodipy-FL-GTP binding; at 100 µM (top of the series) unless noted
[6] = biological target: GTPase HRas (Homo sapiens) (UniProt P01112); experiment: blockade of GTP loading onto mutant Ras – biochemical, activated mutant, multiplex bead flow cytometry, dose response (AID 1341;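 active = dose-response curve with midpoint inside the tested range, moderate steepness, significant amplitude and little compound fluorescence or bead-attachment interference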;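 also: GST-tagged constitutively activated Ras mutant immobilized on beads and multiplexed with other GTPases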)

Sequence of GTPase HRas (Homo sapiens) (P01112 whole entry, looked up): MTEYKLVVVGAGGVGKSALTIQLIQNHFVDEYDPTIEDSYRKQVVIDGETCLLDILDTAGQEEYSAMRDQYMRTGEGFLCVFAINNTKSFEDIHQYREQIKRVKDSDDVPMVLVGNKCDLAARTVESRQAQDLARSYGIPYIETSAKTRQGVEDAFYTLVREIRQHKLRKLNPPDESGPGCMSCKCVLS
Sequence of Cell division control protein 42 homolog (Homo sapiens) (P60953 whole entry, looked up): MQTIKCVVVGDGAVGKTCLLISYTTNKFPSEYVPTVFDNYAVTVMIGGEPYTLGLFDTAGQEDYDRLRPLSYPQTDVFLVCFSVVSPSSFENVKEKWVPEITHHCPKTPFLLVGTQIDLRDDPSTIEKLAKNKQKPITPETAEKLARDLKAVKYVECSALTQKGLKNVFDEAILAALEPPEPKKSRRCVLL

Row | SMILES | outcome [1] | fluorescence, percent of control (lower = inhibition) [2] [%] | GTP binding, percent of control [3] [%] | outcome [4] | GTP binding signal, raw median fluorescence (lower = inhibition) (MCF (arbitrary fluorescence units)) [5] | outcome [6]
1 | CC(C)c1ccc(C(=O)NC2=NCCS2)cc1 | inactive | 50.5 | 62.6 | inactive | 204 | inactive
2 | NC(=O)COC(=O)c1cccc2c1-c1ccccc1C2=O | inactive | 33.4 | 75 | inactive | 176 | inactive
3 | Cc1sc2ncnc(Sc3ccccc3C(=O)O)c2c1C | inactive | 103 | 117 | inactive | 84.4 | inactive
4 | O=c1c(/C=N/Nc2ccccc2)c(Sc2nnnn2-c2ccccc2)nc2ccccn12 | inactive | 107 | 114 | inactive | 308 | inactive
5 | Nc1c(S(=O)(=O)c2cccc(Cl)c2)c2nc3ccccc3nc2n1/N=C/c1ccc(O)c(O)c1 | inactive | 54.4 | 91.7 | inactive | 99.4 | inactive
6 | C=CCSc1nc(N)c(C#N)c(-c2ccc(C)cc2)c1C#N | inactive | 35 | 83.1 | inactive | 262 | inactive
7 | CCOC(=O)c1cnc(SCc2ccc(C)cc2)nc1N | inactive | 32 | 82.3 | inactive | 238 | inactive
8 | Cc1ccccc1COc1c(C)cccc1C(=O)O | inactive | 59.9 | 209 | inactive | 56.3 | inactive
9 | O=C(COC(=O)c1ccc2c(c1[N+](=O)[O-])C(=O)c1ccccc1C2=O)NC1CC1 | inactive | 29.3 | 72.9 | inactive | 178 | inactive
10 | COc1ccc(C(=O)N/N=c2\oc3ccccc3cc2C(N)=O)cc1 | inactive | 36.1 | 82.6 | inactive | 207 | inactive
11 | O=C(Nc1cccc(-c2nnc(-c3ccco3)o2)c1)c1ccccc1 | inactive | 33.7 | 76.1 | inactive | 190 | inactive
12 | COc1ccc(S(=O)(=O)N2CCOCC2)cc1NC(=O)COc1cccnc1[N+](=O)[O-] | inactive | 36.2 | 78.7 | inactive | 190 | inactive
13 | COc1ccc2c(c1)c(C(=O)O)cn2CCOc1ccccc1C | inactive | 61.2 | 204 | inactive | 59.4 | inactive
14 | COc1ccccc1CNC(=O)c1c(N)n(CCCN2CCOCC2)c2nc3ccccc3nc12 | inactive | 44.4 | 89.9 | inactive | 214 | inactive
15 | COc1ccc(C2=Nn3c(nnc3-c3ccccc3)SC2)cc1OC | inactive | 37.5 | 86 | inactive | 214 | inactive
16 | Cc1ccc(-n2nc3c(SCCN4CCOCC4)nnc(C)c3c2C)cc1 | inactive | 49 | 64.6 | inactive | 194 | inactive
17 | CN(C)CCN(C(=O)c1ccc(N2C(=O)CCC2=O)cc1)c1nc2cc3c(cc2s1)OCO3 | inactive | 35.7 | 79.3 | inactive | 261 | inactive
18 | COc1ccc(-c2c(C)[nH]n3c(=O)c(Cc4ccccc4)c(C)nc23)cc1 | inactive | 33.9 | 79 | inactive | 217 | inactive
19 | Cc1ccc(C(=O)OCc2nnc(-c3ccc(Br)cc3)o2)cc1 | inactive | 31.8 | 78.1 | inactive | 241 | inactive
20 | CC1(C)Cc2c(sc3c2C2=NCCN2C=N3)CS1 | inactive | 38.3 | 86.3 | inactive | 280 | inactive

Row | SMILES | outcome [1] | fluorescence, percent of control (lower = inhibition) [2] [%] | GTP binding, percent of control [3] [%] | outcome [4] | GTP binding signal, raw median fluorescence (lower = inhibition) (MCF (arbitrary fluorescence units)) [5] | outcome [6]
21 | O=C1Nc2ccc(Br)cc2C12NNc1ccccc1O2 (stereo not given) | inactive | 33 | 77.8 | inactive | 182 | inactive
22 | O=S(=O)(Cc1ccc(Cl)cc1)c1ccccc1-c1nnc(-c2ccc(Cl)cc2)o1 | inactive | 84 | 160 | inactive | 172 | inactive
23 | CCC(=O)N=C1SC2CS(=O)(=O)CC2N1c1cccc(OC)c1 (stereo not given) | inactive | 89 | 162 | inactive | 180 | inactive
24 | CCN(CC)c1ccc(/C=N/OCC(=O)Nc2cccc(C)c2)cc1 | inactive | 65.3 | 74.6 | inactive | 0 | inactive
25 | Cc1ccc(/C=C(\CCC(=O)O)c2nc3ccccc3s2)cc1[N+](=O)[O-] | inactive | 24.9 | 70.3 | inactive | 216 | inactive
26 | O=C(CNC(=O)c1ccco1)OCN1C(=O)c2ccccc2C1=O | inactive | 52 | 66.1 | inactive | 220 | inactive
27 | Oc1c(C=Nc2ccccc2)sc(=S)n1Cc1ccccc1 | inactive | 34.6 | 75.7 | inactive | 232 | inactive
28 | COc1ccccc1OCCn1cc(C(=O)O)c2ccc(C)cc21 | inactive | 47.9 | 184 | inactive | 55.5 | inactive
29 | O=C(CSc1ccc2nnc(-c3cccc(F)c3)n2n1)N1CCCc2ccccc21 | inactive | 37.7 | 83 | inactive | 209 | inactive
30 | CC1Cc2ccccc2N1S(=O)(=O)c1cccc(C(=O)NCCCO)c1 (stereo not given) | inactive | 38.5 | 85.5 | inactive | 323 | inactive
31 | C=CCc1cc(/C=C/c2nc(O)c([N+](=O)[O-])c(=O)[nH]2)cc(OC)c1O | inactive | 31.5 | 77.1 | inactive | 177 | inactive
32 | O=C(O)C1(NCc2ccc(F)cc2)CCCCC1 | inactive | 62.4 | 89.4 | inactive | 33.6 | inactive
33 | COc1ccc(CNc2nc3ccccc3n2Cc2ccc(C)cc2)cc1OC | inactive | 73 | 73.9 | inactive | 343 | inactive
34 | c1ccc(-c2onc3c2CCCC3)cc1 | inactive | 97.3 | 144 | inactive | 192 | inactive
35 | COc1ccc(-c2cc(-c3ccccc3)c(C#N)c(=S)[nH]2)cc1 | inactive | 28.8 | 69.8 | inactive | 225 | inactive
36 | Cc1ccc(/C=C2\SC(=S)N(C(Cc3ccccc3)C(=O)O)C2=O)cc1 (stereo not given) | inactive | 28.1 | 81.2 | inactive | 212 | inactive
37 | O=C(C#Cc1ccccc1)c1ccc([N+](=O)[O-])cc1 | inactive | 25.5 | 74.2 | inactive | 264 | inactive
38 | COc1ccc(/C=N/NC(=O)Nc2cccc3nsnc23)cc1OC | inactive | 45.1 | 46.7 | inactive | 132 | inactive
39 | Cc1ccc(CSc2nnc(-c3ccccc3N)c(=O)[nH]2)cc1 | inactive | 34.1 | 80.1 | inactive | 259 | inactive
40 | O=C(O)CCCCCNS(=O)(=O)c1cccc2c1C(=O)c1ccccc1C2=O | inactive | 32.5 | 45.9 | inactive | 0 | inactive

Row | SMILES | outcome [1] | fluorescence, percent of control (lower = inhibition) [2] [%] | GTP binding, percent of control [3] [%] | outcome [4] | GTP binding signal, raw median fluorescence (lower = inhibition) (MCF (arbitrary fluorescence units)) [5] | outcome [6]
41 | O=[N+]([O-])c1cc(-c2ncccn2)c([N+](=O)[O-])s1 | inactive | 16.9 | 70.3 | inactive | 292 | inactive
42 | CN1CCN(c2ccccc2NC(=O)c2ccc(-c3cccc([N+](=O)[O-])c3)o2)CC1 | inactive | 40.2 | 93.9 | inactive | 308 | inactive
43 | O=C(COC(=O)/C=C/c1ccc(Cl)cc1)Nc1ccc2c(c1)OCCO2 | inactive | 40.2 | 59.5 | inactive | 162 | inactive
44 | Cc1sc2nc3c(SC(C)C(=O)O)cc(C(=O)c4ccccc4O)cn3c(=O)c2c1C (stereo not given) | inactive | 29.3 | 72.1 | inactive | 186 | inactive
45 | Cc1cccc(CSc2ncccc2C(=O)O)c1 | inactive | 69.2 | 70.8 | inactive | 314 | inactive
46 | O=C(NC1CCCCC1)c1noc2c1CCCCC2 | inactive | 34.3 | 80.9 | inactive | 252 | inactive
47 | Cc1ccc(OCCSc2nc3ccccc3n2CC(=O)O)c(C)c1 | inactive | 55.9 | 85 | inactive | 29.2 | inactive
48 | O=C(Nc1cnn(C23CC4CC(CC(C4)C2)C3)c1)c1cnn2cccnc12 | inactive | 41.2 | 94.2 | inactive | 324 | inactive
49 | CC(=O)Nc1cccc(C#CC(=O)c2ccc([N+](=O)[O-])cc2)c1 | inactive | 39.8 | 178 | inactive | 104 | inactive
50 | CN(/N=C/c1ccncc1)C1=NS(=O)(=O)c2ccccc21 | inactive | 53.9 | 32.4 | inactive | 181 | inactive
51 | Cc1cc(/C=C2\SC(=S)N(Cc3ccco3)C2=O)c(C)n1-c1cccnc1 | inactive | 137 | 95.2 | inactive | 209 | inactive
52 | Cc1nnc(N2CCOCC2)c2nn(-c3cccc(Cl)c3)c(C)c12 | inactive | 204 | 209 | inactive | 306 | inactive
53 | CCOc1cc(/C=C2/SC(=S)NC2=O)ccc1OC(=O)c1ccco1 | inactive | 33.4 | 83.7 | inactive | 208 | inactive
54 | COc1cc2c(cc1OC)-c1cc(NCc3ccccn3)nc(=O)n1CC2 | inactive | 30.7 | 68.3 | inactive | 182 | inactive
55 | COc1ccc(CNCc2sc(C(=O)O)cc2C)cc1OC | inactive | 59.2 | 78.1 | inactive | 32.2 | inactive
56 | CCOC(=O)c1c(C)[nH]c(C)c1C(=O)COc1ncnc2cc([N+](=O)[O-])ccc12 | inactive | 33.9 | 76.2 | inactive | 186 | inactive
57 | Cc1cccc(CNCc2sc(C(=O)O)cc2C)c1 | inactive | 54.2 | 77.2 | inactive | 31.9 | inactive
58 | O=C(O)c1ccccc1SCc1ccc2c(c1)OCO2 | inactive | 71 | 79.2 | inactive | 0 | inactive
59 | Cc1ccccc1NC(=O)CN1C(=O)S/C(=C\c2ccc(-c3cc(C(=O)O)ccc3C)o2)C1=O | inactive | 30.5 | 77.4 | inactive | 258 | inactive
60 | O=C(Nc1nccs1)c1ccc(-c2cccc([N+](=O)[O-])c2)o1 | inactive | 31.6 | 72.4 | inactive | 181 | inactive

From PubChem BioAssay
